Assay outcomes (PubChem BioAssay)
Only some compounds are listed: those with a hit (about 2.9% of all), similar ones and a draw of the others.
Mtb hypoxia inh – Mtb hypoxia fluorescent reporter inhibition. M. tuberculosis hypoxia-regulated fluorescent reporter, fluorescence. fluorescence inhibition, % (test concentration not listed). actives 0.1% (n = 300,000); in the data active = fluorescence inhibition mostly above about 23%, no sharp cut-off; inactive = mostly below about 17%
FadD28 FP inh – M. tuberculosis FadD28 bisubstrate binding inhibition. FadD28 bisubstrate probe binding, fluorescence polarization. inhibition, % at 12.5 µM. actives 0.22% (n = 360,000). AID 588549; in the data active = inhibition above about 8.5%, passing the limit was not always enough; inconclusive = no clear call, values can overlap the other calls
GDH-TPI inh – GDH-TPI coupled enzyme inhibition counter-screen; GDH-TPI coupled enzyme counterscreen, NADH absorbance; inhibition, % at 4.8 µM; actives 1.2% (n = 360,000); in the data active = inhibition above about 30%;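 also: 0% = DMSO wells and 100% = wells lacking the enzyme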
Mtb BioA inh – inhibitors of Mycobacterium tuberculosis BioA enzyme. AID 602481. actives 0.096% (n = 360,000). purified M. tuberculosis BioA enzyme, plate reader. inhibition, % at 9.99 µM; in the data active = inhibition above about 40%; inconclusive = no clear call, values can overlap the other calls
FBA Mtb inh – inhibitors of M. tuberculosis fructose-bisphosphate aldolase; P9WQA3; purified M. tuberculosis FBA, fluorescence read-out; inhibition, % at 1 µM; actives 2.3% (n = 360,000); AID 588726; in the data active = inhibition above about 27%;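 also: 0% = vehicle and 100% = reference inhibitor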
Target sequence (P9WQA3 whole entry, looked up): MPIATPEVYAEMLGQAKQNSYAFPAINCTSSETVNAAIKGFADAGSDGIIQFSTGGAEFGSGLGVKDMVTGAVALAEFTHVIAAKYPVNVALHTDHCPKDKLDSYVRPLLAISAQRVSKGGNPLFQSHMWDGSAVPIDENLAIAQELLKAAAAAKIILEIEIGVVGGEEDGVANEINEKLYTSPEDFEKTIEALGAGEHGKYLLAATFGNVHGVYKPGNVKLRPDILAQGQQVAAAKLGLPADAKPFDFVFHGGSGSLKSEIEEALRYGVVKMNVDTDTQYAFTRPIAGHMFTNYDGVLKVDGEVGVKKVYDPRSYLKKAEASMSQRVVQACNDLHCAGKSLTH
Starred values were filed as active, the others as inactive; ? = inconclusive; . = no result given; + = active, no number.

SMILES	Mtb hypoxia inh	FadD28 FP inh	GDH-TPI inh	Mtb BioA inh	FBA Mtb inh
CC(=O)Nc1cccc(-c2ccnc3c2CC(C(=O)Nc2ccc4c(c2)OCO4)O3)c1 (stereo not given)	.	-5	4	0	-4
COc1ccc(/C=C(\NC(=O)c2ccccc2)C(=O)NN=Cc2sccc2C)cc1	16	.	.	.	.
Oc1c(Br)cc(C2N=C(c3ccccc3)NO2)cc1Br (stereo not given)	3	1	32*	2	8
Cc1nn(C)c(C)c1CNC(=O)C=Cc1ccccc1F	7	.	.	.	.
COc1cc(OC)cc(-c2nnc(SCC(=O)N3CCCC3)o2)c1	.	-2	-4	0	118*
COc1ccc(C=NNC(=O)CCc2c(C)n[nH]c2C)cc1O	11	.	.	.	.
Cn1nc(-c2ccc(Cl)cc2)c2cc(C(=O)NC3CC3)sc21	.	1	20	-3	9
O=C1/C(=C/c2cccnc2)Oc2cc(OS(=O)(=O)c3ccccc3)ccc21	1	1	46*	-4	4
CC(C)OC(=O)c1ccc(N)cc1	5	-2	7	.	-1
CC(C)n1c(=S)[nH]c2ccccc2c1=O	10	-3	0	0	-1
N#CCC(=O)NN=Cc1ccc(N2N=C(c3ccccc3)CC2c2ccccc2)cc1 (stereo not given)	5	.	.	.	.
CNc1ccc(Cl)cc1C(N)=O	6	0	9	0	113*
O=C(NNC(=O)c1cc2cc3ccccc3nc2s1)c1ccc(F)cc1	.	-1	34*	-2	5
Nc1nc2ccccc2n1C(=O)c1cccs1	.	-1	61*	-2	2
Cc1ccc(/C=C2\SC(=S)N(c3c(C)n(C)n(-c4ccccc4)c3=O)C2=O)cc1	-9	-2	27	-1	-2
COC(=O)CNC(=O)CSc1nc2sccc2c(=O)n1-c1ccccc1	3	-2	-4	1	2
CC(C)Oc1cccc(C(=O)C2CCCN(C(=O)c3ccccn3)C2)c1 (stereo not given)	9	-1	8	.	3
CC(=O)Nc1ccc2c(c1)C(=O)N(C)[C@H]1CC[C@H](CC(=O)NCc3ccccc3)O[C@H]1CO2	.	.	.	14	.
COC(=O)C[C@H]1C[C@@H]2c3cc(NS(=O)(=O)c4ccccc4)ccc3O[C@@H]2[C@@H](CO)O1	.	.	.	-1	.
O=C(NC1CC1)c1cccc(-c2cncc3nccn23)c1	.	-4	16	1	185*
NC(=O)NN=Cc1cn(CC(=O)Nc2ccc(F)cc2)c2ccccc12	70*	.	.	.	.
Cc1ccc(C=Nn2c(C)nnc2C)o1	7	.	.	.	.
Cc1ccsc1/C=N/NC(=O)c1ccc2c(c1)OCCO2	.	-4	34*	-1	-2
CN1C(=O)C(=Cc2ccc(N3CCCCCC3)cc2)C(=O)N(C)C1=O	6	-2	54*	0	4
Oc1ccc(/C=N/Nc2ccc(Cl)nn2)cc1O	.	0	32*	.	1
SMILES	Mtb hypoxia inh	FadD28 FP inh	GDH-TPI inh	Mtb BioA inh	FBA Mtb inh
CN(C)N=Cc1ccc(Sc2ccc([N+](=O)[O-])cc2[N+](=O)[O-])o1	-10	.	.	.	.
CC(C)CNC(=O)COc1ccc2c3c(c(=O)oc2c1)CCC3	2	0	9	3	19
Nc1ccc(C(=O)N/N=C/c2cn(Cc3ccc(F)cc3)c3ccccc23)cc1	.	6	33*	0	2
COc1ccc2sc(-c3ccc(S(C)(=O)=O)cc3)c(C#CCO)c2c1	.	-5	34*	0	21
N#C/C(=C\c1ccc(Cl)cc1)c1nc2ncccc2[nH]1	.	0	39*	0	22
CCOc1cc(C=C2C(=O)NC(=S)NC2=O)ccc1O	16	2	34*	0	1
O=C(Nc1ccccc1)N[C@H]1CC[C@H](CCn2cc(C3(O)CCCC3)nn2)O[C@@H]1CO	.	.	.	5	.
CCC(=O)N1N=C(c2ccc(NS(=O)(=O)CC)cc2)CC1c1ccc(C)cc1 (stereo not given)	-7	-2	5	.	+
COc1ccc(-c2cc(-c3ccccc3)nc(=O)[nH]2)cc1	7	-2	14	.	+
Cc1ccccc1S(=O)(=O)NCC[C@H]1CC[C@@H](NC(=O)C2CCCCC2)[C@H](CO)O1	.	.	.	-1	.
COC(=O)C1=CN(Cc2ccc(OC)c(OC)c2)C=C(C(=O)OC)C1c1cccc(OC)c1OC	9	-1	11	7	140*
O=C(NN=Cc1ccc[nH]1)c1ccccc1OCc1ccc(F)cc1	12	.	.	.	.
COc1ccc(C=Nn2c(=O)[nH]c3c([nH]c4ccc(Cl)cc43)c2=O)cc1CN1CCCCC1	8	.	.	.	.
COc1cc(/C=N/NC(=O)c2cccc(N3CCCC3=O)c2)ccc1O	.	1	40*	-1	0
